Screens from PubChem.
IL-1B inflam inh: qHTS for Inhibitors of Inflammasome Signaling: IL-1-beta AlphaLISA Primary Screen; AID 743279, 2014; activity change, % at 57.5 µM; actives 4.7% (n = 360,000); THP-1 LPS/ATP IL-1B secretion, AlphaLISA, 16 h; active compounds read low; in the data active = activity change below about -50%; inconclusive = mostly about -30% to -49%
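THP-1 cells pretreated 1 hr with compounds (up to 57.5 uM final), then stimulated with LPS (250 ng/mL final) plus ATP (1.25 mM final); secreted IL-1B measured by AlphaLISA after 16 hr, decreased signal indicating inhibition.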
HT1080 IDH1KD tx: qHTS for induction of synthetic lethality in tumor cells producing 2HG: qHTS for the HT-1080-IDH1KD cell line | Potency, µM (doses to about 46.1 µM), without a hit: top-dose activity, negative = toxicity, actives largely listed as cytotoxic | HT-1080 IDH1 knockdown viability, ATP luminescence, 48 h | actives 2% (n = 360,000);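 also: potency is read from the fitted curve at half-maximal effect; 0% = DMSO wells and -100% = cell-free medium wells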
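Knockdown cells (IDH1KD HT-1080) received compounds 2 h after plating at 750 cells/well and were kept 48 h at 37 °C in 5% FBS RPMI. A CellTiter-Glo luminescence read gave % activity for curve fitting.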
TDP1 cell CPT: qHTS for Inhibitors of human tyrosyl-DNA phosphodiesterase 1 (TDP1): qHTS in cells in presence of CPT; chicken DT40 Tdp1-/-;hTDP1 cells + 20 nM CPT, ATP luminescence, 48 h; Potency, µM (titrated, usually from 46.2 µM), for the others: top-dose activity change, negative = growth inhibition, most hits filed as inhibitors; actives 12% (n = 420,000); AID 686979, 2013; also: potency is read from the fitted curve at half-maximal effect; nearly all actives have a fitted effect of over 55% in size
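Chicken DT40 Tdp1-/- cells complemented with human TDP1, 400 cells/well, exposed to compounds plus 20 nM camptothecin for at least 48 h at 37 C; viability read as ATP content by CellTiter-Glo luminescence.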
TDP1 cell noCPT: qHTS for Inhibitors of human tyrosyl-DNA phosphodiesterase 1 (TDP1): qHTS in cells in absence of CPT; AID 686978, 2013; Potency, µM (top dose mostly 46.2 µM), for the others: at the top dose activity change, negative = growth inhibition, usual class: inhibitors; DT40 Tdp1-/- hTDP1 cells, no CPT, ATP luminescence, 48 h; actives 15% (n = 420,000); also: potency is read from the fitted curve at half-maximal effect; nearly all actives have a fitted effect of over 55% in size
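Luminescent ATP content (CellTiter-Glo) served as the growth readout. Knockout chicken DT40 cells expressing human TDP1 were exposed to compounds without camptothecin for a minimum 48 hr at 37 °C.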
HT1080-NT tox: qHTS for induction of synthetic lethality in tumor cells producing 2HG: qHTS for the HT-1080-NT fibrosarcoma cell line; HT-1080-NT fibrosarcoma viability, CellTiter-Glo ATP luminescence, 48 h; Potency, µM (doses to about 46.1 µM), for the others: at the highest dose activity, negative = less viability, most hits filed as cytotoxic; actives 1.6% (n = 360,000);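 also: NT is the 2HG producing partner of a matched IDH1 knockdown line; potency is read from the fitted curve at half-maximal effect; 0% = DMSO-treated cells and -100% = media-only wells without cells; nearly all actives have a fitted effect of over 55% in size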
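Viability by CellTiter-Glo luminescence after 48 h compound exposure at 37C of HT-1080-NT cells (750/well, RPMI, 5% FBS). % activity scaled between DMSO wells and medium-only wells, then curve-fitted and categorized by curve class.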
The depositor's hits bear a star; u = inconclusive; x = no result given; [ ] = another dose, or the depositor's remark. Shown are actives, neighbours in structure and some others; about 19% of the full set was active somewhere. Unless noted, calls follow the shape of the dose curve; as a rule, active = well fitted curve in the direction sought with a large enough effect; inconclusive = small, poorly fitted or top-dose-only effect, or another doubt; inactive = no such curve, though single readings can be large; an effect the other way counts as inactive or inconclusive. Unless noted, % is scaled to controls: 0 for no effect and ±100 for the full control effect.

SMILES | IL-1B inflam inh | HT1080 IDH1KD tx | TDP1 cell CPT | TDP1 cell noCPT | HT1080-NT tox
CCCCc1cc(=O)oc2cc(O)cc(O)c12 | 36.1 | -12.3% | 2.7% | 9.2µM* | -19.9%
COc1cccc(-c2nc(N(C)C)c3ccccc3n2)c1 | x | x | 3.3% | u | x
CCC1NC(=O)c2ccccc2N1c1cccc(Cl)c1 (stereo not drawn) | 34.2 | u | u | 16.4µM* | -27.2%
COc1ccc(-c2csc(Nc3ccccc3)n2)cc1 | -56.4* | u | u | u | u
CCOc1cccc(C(=O)Nc2cc(C)ccc2NC(=O)c2ccco2)c1 | -10.7 | -7.6% | 2.1% | 15.3% | 8.5%
N#C/C(=C/c1ccc(N2CCCCC2)cc1)c1cccc(F)c1 | -20.1 | -3.1% | u | u | -2.5%
CC(C)CNC(=O)C1(C)CCCN1Cc1ccccc1OC(F)F (stereo not drawn) | -5.4 | 2.8% | 20.6µM* | 23.1µM* | -10.5%
CCN1CCN(c2nc(N)c([N+](=O)[O-])c(Nc3ccc(C)cc3)n2)CC1 | -61.5* | 0.0% | u | u | -0.5%
COc1ccc(-c2csc(C(O)(c3ccccc3)C(F)(F)F)n2)cn1 (stereo not drawn) | -18.1 | -29.1% | u | u | 23.1µM*
Cc1cccc(C(=O)OC(C)C(=O)N2CCN(Cc3ccccc3)CC2)c1 (stereo not drawn) | -12.1 | 13.8% | u | u | 7.6%
O=C(c1cccs1)N1CCN(C(=O)c2cccs2)C1=S | -95.0* | 20.6µM* | 5.8µM* | 5.8µM* | u
CO/N=C(\C(=O)N[C@@H]1C(=O)N2C(C(=O)OCOC(=O)C(C)(C)C)=C(/C=C\c3scnc3C)CS[C@H]12)c1csc(N)n1 | x | x | -8.2% | -17.2% | x
COC1=CC(=O)OC(c2cccc([N+](=O)[O-])c2)C1 (stereo not drawn) | 19.6 | -3.9% | -22.4% | -19.9% | 1.7%
O=S(=O)(c1cccc(-c2nnc(SCc3nc4ccccc4s3)o2)c1)N1CCOCC1 | -18.5 | 2.0% | 18.4µM* | u | -0.3%
CCN(CC)S(=O)(=O)c1ccc(NC2c3ccccc3C(=O)N2Cc2ccc3c(c2)OCO3)cc1 (stereo not drawn) | -16.4 | -19.5% | 16.4µM* | u | -18.5%
CC(C)(C)CC(=O)NC(=S)NCc1ccco1 | 0.0 | -4.9% | -14.1% | -0.1% | -7.9%
O=C1c2ccccc2C(c2nnnn2-c2ccc3c(c2)OCCO3)N1Cc1cccc(F)c1 (stereo not drawn) | 52.4 | 11.3% | u | 16.4µM* | 6.5%
COc1cc2nc(N(C)C)nc(NC3CCN(C)CC3)c2cc1OC | x | u | 4.47µM* | 3.98µM* | u
CC1=C(C(=O)OCc2ccccc2)C(c2ccc(N(C)C)cc2)NC(=O)N1 (stereo not drawn) | -60.1* | -7.7% | -23.4% | -23.0% | -19.2%
c1ccc(-n2ncc3c(NC4CCCCCC4)ncnc32)cc1 | -53.3* | -0.9% | u | u | -0.5%
Oc1ccc(Nc2nc(-c3cccnc3)cs2)cc1 | u | -11.5% | 20.6µM* | 23.1µM* | -6.1%
CCOc1ccc(NS(=O)(=O)c2cc(NC(=O)C3CC3)ccc2C)cc1Br | -71.0* | -16.0% | u | 20.6µM* | -2.9%
COC(=O)C1SCC2C(=O)N(Cc3ccc(Cl)cc3)CC(=O)N21 (stereo not drawn) | -7.8 | -8.2% | 8.9% | -3.6% | -3.5%
CCN(Cc1cc2cc(OC)ccc2[nH]c1=O)C(=O)Cc1ccc(OC)cc1 | -5.8 | 3.1% | u | u | 5.1%
O=C(O)c1ccc(Nc2nc3ccccc3nc2NS(=O)(=O)c2ccc(F)cc2)cc1 | 4.7 | -5.1% | u | u | -11.4%
SMILES | IL-1B inflam inh | HT1080 IDH1KD tx | TDP1 cell CPT | TDP1 cell noCPT | HT1080-NT tox
O=C(Nc1ccc(F)cc1)c1ncn(-c2ccccc2)n1 | x | x | -4.4% | -12.3% | x
Fc1ccc(NC(=S)Nc2ccc(Cl)cc2Cl)cc1 | -87.1* | -2.0% | u | 25.9µM* | -1.2%
COc1cc(OC)cc(C(=O)N2CCN(C(=O)c3ccc(OC)c(OC)c3)CC2)c1 | 0.4 | 1.8% | -0.3% | -5.9% | 0.7%
CCOc1ccc2nc(C)cc(C(=O)O)c2c1 | -9.2 | 0.9% | -11.1% | -0.2% | 9.8%
Brc1ccc(Nc2nc(-c3cccnc3)cs2)cc1 | 51.0 | -25.5% | 6.9% | -17.0% | -18.2%
Cc1cccc(-c2noc(-c3ccccc3NC(=O)C3CC(=O)N(c4ccccc4C)C3)n2)c1 (stereo not drawn) | x | x | 23.1µM* | 14.6µM* | x
CN(Cc1ccco1)c1nc(-c2ccccc2Cl)nc2ccccc12 | x | x | -14.3% | -16.5% | x
Cc1ccc2nc(N3CCN(c4cccc(C)c4C)CC3)c3nncn3c2c1 | x | x | -24.9% | -9.2% | x
CC(C)OCCCNC(=O)c1ccc(Cn2c(=O)c3cccn3c3cccnc32)cc1 | x | x | -9.9% | -7.4% | x
COc1ccc(/C=N/NC(=O)C2c3ccccc3-c3ccccc32)cc1 | 5.9 | u | u | 20.6µM* | -28.8%
O=C(C[n+]1ccccc1)Nc1ccc(Oc2ccccc2)cc1 | u | -16.8% | 11.6µM* | u | -15.7%
CC(C)/C=C(/C(=O)c1ccc(Cl)cc1Cl)n1cncn1 | -71.4* | -0.3% | u | 20.6µM* | -16.2%
O=C(O)c1ccccc1/C=N/NC(=O)c1cc(-c2ccco2)nc2ccccc12 | 41.8 | u | 0.6% | 1.2% | -28.4%
CCOc1cc(N2CCOCC2)c(OCC)cc1NC(=O)CN1CCC(Cc2ccccc2)CC1 | u | 0.1% | 23.1µM* | u | -0.8%
Cc1nc(C(F)(F)F)ccc1C(=O)N1CCC1(C)C(=O)NS(=O)(=O)c1cccc(F)c1 (stereo not drawn) | 22.6 | 23.5% | -7.1% | 0.9% | 16.8%
